PLK1 PBD inh – blocks phosphopeptide binding to human PLK1 polo-box domain. P53350. Plk1 PBD binding of FITC phosphopeptide, fluorescence polarization. Potency, µM, hits mostly inhibitors. 2.8% of 360,000 active; further: series mostly up to about 57 µM; nearly all actives have a fitted effect of over 65% in size
VDR inh – blocks the human vitamin D receptor; P11473; VDR-SRC2-3 peptide fluorescence polarization, 2 h; Potency, µM, hits mostly inhibitors; 0.93% of 400,000 active; AID 504847
Target sequence (P11473 whole entry, looked up): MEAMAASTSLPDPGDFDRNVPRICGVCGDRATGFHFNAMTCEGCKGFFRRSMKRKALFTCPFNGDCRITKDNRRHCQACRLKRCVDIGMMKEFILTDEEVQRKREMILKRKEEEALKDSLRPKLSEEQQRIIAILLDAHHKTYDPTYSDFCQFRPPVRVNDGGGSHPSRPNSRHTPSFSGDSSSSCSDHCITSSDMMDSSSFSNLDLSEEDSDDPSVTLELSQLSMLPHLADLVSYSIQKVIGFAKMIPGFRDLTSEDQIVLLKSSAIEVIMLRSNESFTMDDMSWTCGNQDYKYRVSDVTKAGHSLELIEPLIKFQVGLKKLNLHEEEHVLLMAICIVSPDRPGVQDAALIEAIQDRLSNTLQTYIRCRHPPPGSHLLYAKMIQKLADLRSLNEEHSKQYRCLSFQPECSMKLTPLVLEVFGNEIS
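VDR–SRC2-3 interaction, FP format. Cmpds 23 nl via pintool, brief spin, 2 h ambient incubation.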
GCN5L2 inh – inhibitors of human GCN5L2 histone acetyltransferase | Potency, µM (titrated, usually from 58.9 µM), usual class: inhibitors | AID 504327 | 0.21% of 390,000 active | Q92830 | GCN5L2 HAT assay, ThioGlo1 CoA-SH fluorescence
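qHTS, 1536-well. 20nM enzyme, pH 7.5 HEPES/EDTA/Tween-20 buffer; 15 min compound preinc., RT. Start: 75uM H3(1-25), 70uM AcCoA, 50uM ThioGlo1. Read Ex340/Em540 at t=0 (autofluorescence flag) and t=20 min.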
TDP1 cell noCPT – qHTS for Inhibitors of human tyrosyl-DNA phosphodiesterase 1 (TDP1): qHTS in cells in absence of CPT; DT40 Tdp1-/- hTDP1 cells, no CPT, ATP luminescence, 48 h; Potency, µM (titrated, usually from 46.2 µM), most hits filed as inhibitors; 15% of 420,000 active; further: nearly all actives have a fitted effect of over 55% in size
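Luminescent ATP content (CellTiter-Glo) served as the growth readout. Knockout chicken DT40 cells expressing human TDP1 were exposed to compounds without camptothecin for a minimum 48 hr at 37 °C.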
TDP1 inh – inhibitors of human tyrosyl-DNA phosphodiesterase TDP1; Q9NUW8; recombinant TDP1, AlphaScreen DNA substrate cleavage; Potency, µM (doses to about 130 µM), hits mostly inhibitors; 0.28% of 350,000 active; AID 485290; further: nearly all actives have a fitted effect of over 40% in size
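Tdp1 1 nM final; 15 min RT w/ cpd; substrate 15 nM, 5 min; beads 10 ug/ml, 10 min; AlphaScreen read. Neg ctrl: no enzyme.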
TDP1 cell CPT – growth inhibition of DT40 Tdp1-/-;hTDP1 cells with camptothecin (screen for TDP1 inhibitors) | chicken DT40 Tdp1-/-;hTDP1 cells + 20 nM CPT, ATP luminescence, 48 h | AID 686979 | 12% of 420,000 active | Potency, µM (series often up to 46.2 µM), actives largely listed as inhibitors; further: nearly all actives have a fitted effect of over 55% in size
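Chicken DT40 Tdp1-/- cells complemented with human TDP1, 400 cells/well, exposed to compounds plus 20 nM camptothecin for at least 48 h at 37 C; viability read as ATP content by CellTiter-Glo luminescence.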
Large screens that a line does not name were inactive. Rows were chosen to be rich in hits. Some 18% of all compounds tested hit in one or more screens of this group. The call rests on the fitted dose curve; in most records, active means well fitted curve in the direction sought with a large enough effect; inconclusive means small, poorly fitted or top-dose-only effect, or another doubt; inactive means no such curve, though single readings can be large; an effect the other way counts as inactive or inconclusive.

CCOC(=O)C1(CCOc2ccccc2)CCN(Cc2ccc(O)cc2)CC1	TDP1 cell noCPT inconclusive, TDP1 cell CPT inconclusive (no result: TDP1 inh)
COc1ccccc1C(CC(=O)Nc1ccc(Cl)cc1)c1ccc(OC(C)C)cc1 (stereo not given)	TDP1 cell noCPT inconclusive, TDP1 cell CPT 16µM
COc1ccc(-n2c(/C=C/c3ccccc3F)nc3cc(OC)c(OC)cc3c2=O)cc1Cl	TDP1 cell noCPT 18.4µM, TDP1 cell CPT 14.6µM (no result: PLK1 PBD inh)
c1cc(Nc2ncnc3sccc23)cc(-c2nnc3n2CCCCC3)c1	TDP1 cell noCPT inconclusive, TDP1 cell CPT 21µM
CCOc1ccc(CCNC(=O)c2ccc3c(Cl)c4c(nc3c2)CCCC4)cc1	TDP1 cell noCPT 23µM, TDP1 cell CPT inconclusive (no result: PLK1 PBD inh)
CO[C@@]12[C@H](COC(N)=O)C3=C(C(=O)C(C)=C(N)C3=O)N1C[C@@H]1N[C@@H]12	TDP1 cell noCPT 0.73µM, TDP1 cell CPT 0.58µM (no result: TDP1 inh)
C[C@H](CO)N1C[C@H](C)[C@H](CN(C)Cc2ccccc2)Oc2ncc(Br)cc2C1=O	none (no result: VDR inh, GCN5L2 inh, TDP1 inh)
CC(C)(C)OC(=O)N[C@H](C(=O)OC(C)(C)C)c1ccc2ccccc2c1	TDP1 cell CPT 8.2µM
CCCCc1nn2c(=O)cc(COC(=O)c3cccs3)nc2s1	none (no result: PLK1 PBD inh)
Cc1ccc(OCCCCNC2CCCC(C)C2C)c(C)c1 (stereo not given)	TDP1 cell noCPT 7.3µM, TDP1 cell CPT 8.2µM
CC(C)(C)c1ccc(NC(=O)c2c(F)cccc2Cl)cc1	TDP1 cell noCPT 3.3µM, TDP1 cell CPT 10µM
O=C(Nc1cccc([N+](=O)[O-])c1)c1ccc2ccccc2c1O	TDP1 cell noCPT 14.6µM, TDP1 cell CPT 23.1µM
CCOC(=O)c1c(C)n(-c2ccccc2)c2ccc(OC(=O)COc3ccccc3)cc12	TDP1 cell CPT inconclusive (no result: PLK1 PBD inh)
O=S1(=O)CC(N2CCC(Cc3ccccc3)CC2)CN1CCc1ccccc1 (stereo not given)	TDP1 cell noCPT 21µM, TDP1 cell CPT inconclusive (no result: VDR inh, GCN5L2 inh, TDP1 inh)
CC(C)(C)c1ccc(C2Sc3ccccc3NC3=C2C(=O)c2ccccc23)cc1 (stereo not given)	TDP1 cell noCPT inconclusive, TDP1 cell CPT 16µM (no result: PLK1 PBD inh)
O=C(c1cc(-c2ccncc2)nc2ccccc12)N1CCN(c2ccccn2)CC1	TDP1 cell noCPT 11.2µM, TDP1 cell CPT 8.91µM
Cc1ccc(-c2noc(-c3ccc(NCc4cccnc4)c([N+](=O)[O-])c3)n2)cc1	TDP1 cell noCPT 5.2µM, TDP1 cell CPT inconclusive (no result: PLK1 PBD inh)
CCOC(=O)Cn1c(=O)oc2cc(S(=O)(=O)N3CCN(c4ccccc4OC)CC3)ccc21	none (no result: PLK1 PBD inh)
CCOc1cc(Br)c(C=O)cc1OCC	TDP1 cell noCPT 6.5µM, TDP1 cell CPT 5.2µM
O=C(O)c1cn(C2CCCCC2)c2ccccc2c1=O	none
O=C(CN1C(=O)NC(c2ccccc2)(c2ccccc2)C1=O)N1CCOCC1	none
COc1cccc([C@@H]2Oc3ccc(OC)cc3C(=O)[C@H]2OC(=O)NCCOc2ccccc2)c1	none (no result: PLK1 PBD inh, GCN5L2 inh, TDP1 cell noCPT, TDP1 cell CPT)
Cc1nc2cc(C(F)(F)F)ccc2n1CCNc1nc(-c2ccc(F)cc2)cs1	TDP1 cell noCPT inconclusive, TDP1 cell CPT inconclusive (no result: TDP1 inh)
CCN(CC)S(=O)(=O)c1ccc(C(=O)Nc2nnc(CSC)o2)cc1	none
CCn1nc(C)cc1C(=O)NC1CCCc2c1cnn2-c1cc(F)cc(F)c1 (stereo not given)	TDP1 cell noCPT 18µM, TDP1 cell CPT inconclusive
Cc1cc2c(s1)c1cnn(Cc3ccc(C(F)(F)F)cc3)c(=O)c1n2C	none (no result: PLK1 PBD inh, VDR inh, GCN5L2 inh, TDP1 cell noCPT, TDP1 cell CPT)
c1ccc2c(CN3CCOCC3)c3ccccc3c(CN3CCOCC3)c2c1	TDP1 cell noCPT inconclusive, TDP1 cell CPT inconclusive
Cc1nc2scc(C)n2c(=O)c1S(=O)(=O)NCc1ccccc1Cl	none
COc1cc(OC)c(N(C)C(=O)c2c(C)oc3ncn(CC(C)C)c(=O)c23)cc1Cl	none (no result: PLK1 PBD inh)
COc1cc(F)c(S(=O)(=O)N2CCCN(S(=O)(=O)c3cccc(NC(C)=O)c3)CC2)c(F)c1	none (no result: PLK1 PBD inh, VDR inh, GCN5L2 inh, TDP1 cell noCPT, TDP1 cell CPT)
O=C(c1ccccc1-c1ccccc1)N1CCN(c2ccccn2)CC1	TDP1 cell noCPT 2.59µM, TDP1 cell CPT 3.26µM
CC1=NNC(=O)C1CCC(=O)N/N=C/C(Br)=C/c1ccccc1 (stereo not given)	TDP1 cell noCPT 2.1µM, TDP1 cell CPT 2.9µM
CC(C)c1ccc(NC(=O)CSc2nc3ncccc3[nH]2)cc1	TDP1 cell noCPT 26µM, TDP1 cell CPT inconclusive
Cc1ccc(OCC(=O)OCC(=O)c2cccc([N+](=O)[O-])c2)cc1C	none
O=C(O)C(Cc1ccccc1)N1C(=O)/C(=C/C=C/c2ccco2)SC1=S (stereo not given)	PLK1 PBD inh 2.7µM, GCN5L2 inh 8.9µM (no result: TDP1 inh)
CN(CC(=O)Nc1ccc(F)c(Cl)c1)S(=O)(=O)c1ccc2c(c1)n(C)c(=O)c(=O)n2C	TDP1 cell noCPT inconclusive, TDP1 cell CPT inconclusive
Cc1nn2c(NCc3ccccn3)c3c(nc2c1-c1ccccc1)CCC3	TDP1 cell noCPT 4.61µM, TDP1 cell CPT 2.59µM (no result: TDP1 inh)
COC(=O)[C@@]1(Cc2ccc(OC)cc2)[C@H]2c3cc(C(=O)N4CCCC4)n(CCc4ccc(OC)c(Br)c4)c3C[C@H]2CN1C(=O)c1ccccc1	TDP1 cell noCPT 20.6µM, TDP1 cell CPT 14.6µM (no result: VDR inh, GCN5L2 inh)
CCOC(=O)c1c(NC(=O)c2nn(CC)cc2Br)sc2c1CCCCC2	TDP1 cell noCPT inconclusive, TDP1 cell CPT 18µM
O=C(CN1CCN(S(=O)(=O)c2ccc(F)c(Cl)c2)CC1)N1CCc2ccccc2C1	TDP1 cell noCPT 16µM, TDP1 cell CPT inconclusive (no result: GCN5L2 inh, TDP1 inh)
CC12CCC(=O)N1C(C(=O)NNC(=O)c1ccccc1Cl)CS2 (stereo not given)	none
COc1ccccc1CNS(=O)(=O)c1c(C)cc(C)cc1C	TDP1 cell noCPT inconclusive, TDP1 cell CPT inconclusive (no result: VDR inh, GCN5L2 inh, TDP1 inh)
CCCCn1c(N)c(N(CC)C(=O)C2COc3ccccc3O2)c(=O)[nH]c1=O (stereo not given)	none (no result: TDP1 inh)
O=C(/C=C/c1ccc([N+](=O)[O-])s1)N1CCCCC1	PLK1 PBD inh inconclusive, TDP1 cell noCPT 12µM, TDP1 cell CPT inconclusive
Cc1ccc(NC(=O)c2cc(S(=O)(=O)NC3CCCCCC3)ccc2F)cc1F	TDP1 cell noCPT inconclusive, TDP1 cell CPT inconclusive (no result: PLK1 PBD inh)
COc1ccc(CCN2C(=O)C(Oc3ccccc3C)C2c2ccc3c(c2)OCO3)cc1 (stereo not given)	TDP1 cell noCPT 16µM, TDP1 cell CPT 15µM
C[C@@]1(C(NC(=O)Cc2ccccc2)c2ccc(-c3ccccc3)cc2)C[C@H]1C1CCCCC1 (stereo not given in full)	none (no result: PLK1 PBD inh, VDR inh, GCN5L2 inh, TDP1 cell noCPT, TDP1 cell CPT)
O=S(=O)(c1ccccc1)N1CCC[C@@]2(CCN(c3ccncc3)C2)C1	TDP1 cell noCPT 18.4µM, TDP1 cell CPT inconclusive (no result: PLK1 PBD inh, TDP1 inh)
Cc1ccc(-c2csc3nnc(SCC(=O)NCc4ccc5c(c4)OCO5)n23)cc1	none
CCOc1ccc(C2C(=O)N(C3CCCCCC3)CC(=O)N2CCC2=CCCCC2)cc1OC (stereo not given)	TDP1 cell noCPT 16.4µM, TDP1 cell CPT 23.1µM (no result: PLK1 PBD inh)
